The text below walks through data of PubChem BioAssay.

Experiment [1] can be described thus: liver-stage malaria parasite growth inhibition, primary screen, cell-based, HepG2, luciferase luminescence, HepG2 viability (AID 624349; in the data active means parasite load remaining mostly below about 12%, no sharp cut-off; inactive means mostly above about 10%;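 further: 100% = mean of DMSO negative control wells on the same plate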). Particulars: P. berghei liver stage in HepG2, luciferase luminescence, concentration not given here; parasite load remaining: stronger effect = lower value; viability: measured here: HepG2 viability without parasites.
Experiment [2] in a line: Cy5 fluorescence interference with SSB-bound oligo, artefact control for HCV NS3 helicase inhibitor project, biochemical, NIH Clinical Collection, E. coli SSB (AID 743268).
The test system of experiment [3] is Hepatitis C virus NS3 helicase. Kind of experiment: HCV NS3 helicase inhibitors, primary screen, biochemical, fluorescence polarization, NIH Clinical Collection (AID 743270). The settings on record: NS3 helicase binding to Cy5-dT15 DNA, stronger effect = higher value, concentration not given here. Background: Polarisation of emitted light reports the rotation of a fluorescent probe.

The target in experiment [4] is Single-stranded DNA-binding protein (Escherichia coli (strain K12)) (UniProt P0AGE0). In words: E. coli SSB displacement from DNA, counter-screen for HCV NS3 helicase inhibitor project, biochemical, fluorescence polarization, NIH Clinical Collection (AID 743271; in the data active means inhibition above about 28%). Particulars: stronger effect = higher value, concentration not given here. (In general: The purpose of a counterscreen is to sort out artefacts and off-target activity.)

Experiment [5] is described as follows: fluorescence interference in NS3h assay format, artefact control for HCV NS3 helicase inhibitor project, biochemical, NIH Clinical Collection (AID 743272).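 Further: HCV NS3 helicase with a Cy5 labelled single stranded DNA probe.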 The settings on record: fluorescence interference counterscreen, stronger effect = lower value.
Experiment [6] in a line: stimulators of nuclear beta-catenin in C2C12, primary screen, imaging, WNT3A-conditioned medium, mouse C2C12, NPC library (AID 1117326; in the data active means nuclear beta-catenin stimulation mostly above about 4.2%, no sharp cut-off; inactive means mostly below about 10%). The settings on record: stronger effect = higher value.
For experiment [7], the system named is Neuropilin-2 / VEGF-C interaction (human). In words: inhibitors of NRP2–VEGF-C binding, biochemical, microplate binding format, z-score (AID 743281). The settings on record: microplate NRP2/VEGF-C binding assay; stronger effect = lower value.
The test system of experiment [8] is Hepatitis C virus NS3 helicase. In words: HCV NS3 helicase inhibitors, primary screen, biochemical, fluorescence polarization, LOPAC1280 library (AID 687035; in the data active means inhibition above about 37%). Particulars: Purified HCV NS3 helicase, Cy5-dT15 ssDNA binding fluorescence polarization; stronger effect = higher value; concentration not given here.
The nature of experiment [9]: Cy5 fluorescence quenching or enhancement artefacts, artefact control for HCV NS3 helicase inhibitor project, biochemical, LOPAC1280 (AID 687037). The settings on record: Cy5-DNA-NS3h complex fluorescence interference counterscreen.

Where “and” joins values, the source holds several entries; their conditions need not be identical. Equal entries are not always repeated. Calls of active or inactive are those of the source. Unless noted, how the calls were made is not given here.

Usually viability stands for a read-out of living cells in per cent, often relative to untreated cells. One may read the inhibition as the change of the read-out against control, counted positive when it falls. Turning to `CC(C)(C(=O)c1cccnc1)c1cccnc1`, in experiment [1], the parasite load remaining was 42.4% (inactive) and 90.8% (inactive) and 15.1% (inactive). Further, the viability in experiment [1] was 102% and 94.8% and 117%. The results for the fluorescence ratio in experiment [2] and in experiment [5] were 1.03 (inactive) and 0.96 (inactive), respectively. Moreover, the inhibition in experiment [3] was 1.36% (inactive); in experiment [4] it was 1.05% (inactive). Also, the nuclear beta-catenin stimulation in experiment [6] (at 10 µM) is 4.8% (inactive); in [6] (stimulation, at 2 µM), 1.3%.
`C#C[C@]1(O)CC[C@H]2[C@@H]3CCc4cc(O)ccc4[C@H]3CC[C@@]21C`: the parasite load remaining in experiment [1] is 111% (inactive). For the same molecule, the viability in [1] was found to be 66.2%. Also, the fluorescence ratio in experiment [2] is 0.98 (inactive); in experiment [5] it was 0.92 (inactive). Besides, the inhibition is 1.98% (inactive) in experiment [3] and -0.87% (inactive) in experiment [4]. Also, the nuclear beta-catenin stimulation in experiment [6] (at 10 µM) was 1.5% (inactive); in experiment [6] (stimulation, at 2 µM), 0.8%.
In the case of `CC(=O)O[C@H]1C[C@@H]2CC[C@@H]3[C@H](CC[C@@]4(C)[C@H]3C[C@H]([N+]3(C)CCCCC3)[C@@H]4OC(C)=O)[C@@]2(C)C[C@@H]1N1CCCCC1`, the parasite load remaining in experiment [1] is 67.6% (inactive) and 50.8% (inactive). In experiment [1], the viability is 76.1% and 73.5%. In addition, the fluorescence ratio in [2] and in experiment [5] was 1 (inactive) each time. Besides, the inhibition in experiment [3] is -0.22% (inactive); in [4], 5.91% (inactive). Besides, the nuclear beta-catenin stimulation in experiment [6] (at 10 µM) was -1.4% (inactive); in [6] (stimulation, at 2 µM), -1.2%.
Consider `CC1(C)O[C@@H]2C[C@H]3[C@@H]4C[C@H](F)C5=CC(=O)C=C[C@]5(C)[C@@]4(F)[C@@H](O)C[C@]3(C)[C@]2(C(=O)CO)O1`, for which, in experiment [1], the parasite load remaining was 46.3% (inactive) and 25.1% (inactive). Further, the viability in [1] is 96.3% and 68%. The fluorescence ratio in experiment [2] was 1 (inactive); in [5], 0.97 (inactive). The inhibition was -1.36% (inactive) in experiment [3] and 0.29% (inactive) in experiment [4]. Further, the nuclear beta-catenin stimulation in [6] (at 10 µM) was -1.6% (inactive); in experiment [6] (stimulation, at 2 µM), 2%.
Take `CC(C)(C#N)c1cc(Cn2cncn2)cc(C(C)(C)C#N)c1`: the parasite load remaining in experiment [1] was 73.5% (inactive) and 47.4% (inactive). The viability in experiment [1] was 67.1% and 158%. In addition, the fluorescence ratio was 0.93 (inactive) in experiment [2] and 0.92 (inactive) in [5]. The inhibition was -0.22% (inactive) in [3] and 1.18% (inactive) in [4]. Besides, the z-score in [7] is 1.38 (inactive). Besides, the nuclear beta-catenin stimulation in [6] (at 10 µM) was 0.3% (inactive); in experiment [6] (stimulation, at 2 µM) it was 1.7%.
With `C[n+]1ccccc1/C=N/O`, the parasite load remaining in experiment [1] is 55.9% (inactive) and 86% (inactive) and 126% (inactive). Further, the viability in experiment [1] was 133% and 101% and 76.5%. Moreover, the fluorescence ratio is 1 (inactive) in experiment [2] and 0.96 (inactive) in [5]. Also, the inhibition was -3.18% (inactive) in [3] and -0.48% (inactive) in experiment [4]. Further, the nuclear beta-catenin stimulation is -0.7% (inactive) in experiment [6] (at 10 µM) and -0.6% in experiment [6] (stimulation, at 2 µM).
On to `CCC(=O)O[C@]1(C(=O)SCF)[C@H](C)C[C@H]2[C@@H]3C[C@H](F)C4=CC(=O)C=C[C@]4(C)[C@@]3(F)[C@@H](O)C[C@@]21C`, for which, in experiment [1], the parasite load remaining was 82.3% (inactive) and 83.8% (inactive). Moreover, the viability in experiment [1] is 68.2% and 100%. Moreover, the results for the fluorescence ratio in [2] and in experiment [5] were 1 (inactive) and 1.02 (inactive), respectively. Besides, the inhibition in experiment [3] was 5.94% (inactive); in experiment [4], 5.29% (inactive). Besides, the nuclear beta-catenin stimulation in [6] (at 10 µM) is 0.9% (inactive); in experiment [6] (stimulation, at 2 µM) it was 2.7%.
Take `C#C[C@]1(O)CC[C@H]2[C@@H]3[C@H](C)CC4=C(CCC(=O)C4)[C@H]3CC[C@@]21C`: the parasite load remaining in [1] is 43.6% (inactive) and 8.38% (inactive). For the same molecule, the viability in [1] was 76.2% and 73.5%. Further, the fluorescence ratio in [2] and in [5] was 0.99 (inactive) in each case. In addition, the values for the inhibition in experiment [3] and in experiment [4] were 0.66% (inactive) and 1.18% (inactive), respectively. Moreover, the nuclear beta-catenin stimulation is 7.4% (inactive) in experiment [6] (at 10 µM) and 0.8% in [6] (stimulation, at 2 µM).
For `OCc1cc(C(O)CNCCCCCCOCCCCc2ccccc2)ccc1O` (stereo not given), the parasite load remaining in [1] was 94.7% (inactive) and 45.6% (inactive) and 21.7% (inactive). Also, the viability in [1] is 96% and 67.2% and 65.5%. Further, the inhibition in [8] was 2% (inactive); in experiment [3], -1.97% (inactive); in [4] it was -2.76% (inactive). The fluorescence ratio (interference) in experiment [9] was 1 (inactive). For the same molecule, the fluorescence ratio is 0.98 (inactive) in [2] and 1.01 (inactive) in [5]. In experiment [7], the z-score is -0.654 (inactive). In addition, the nuclear beta-catenin stimulation in experiment [6] (at 10 µM) was 2.7% (inactive); in [6] (stimulation, at 2 µM) it was 0.3%.
With `N#Cc1ccc(C(c2ccc(C#N)cc2)n2cncn2)cc1`, in experiment [1], the parasite load remaining is 127% (inactive) and 107% (inactive) and 48.7% (inactive). Further, the viability in experiment [1] was 71.5% and 77.2% and 128%. The fluorescence ratio is 1 (inactive) in experiment [2] and 0.97 (inactive) in experiment [5]. Further, the inhibition was 2.77% (inactive) in experiment [3] and -1.64% (inactive) in experiment [4]. Also, the z-score in [7] was -0.196 (inactive). In addition, the nuclear beta-catenin stimulation in experiment [6] (at 10 µM) is -1.6% (inactive); in [6] (stimulation, at 2 µM), 0%.
Consider `NS(=O)(=O)Cc1noc2ccccc12`, for which the parasite load remaining in [1] was 75.4% (inactive) and 46.4% (inactive). Further, the viability in experiment [1] was 89.2% and 110%. The fluorescence ratio in experiment [2] and in experiment [5] was 1 (inactive) throughout. Also, the inhibition in experiment [3] was -6.82% (inactive); in experiment [4], -4.29% (inactive). Further, the nuclear beta-catenin stimulation was 0.1% (inactive) in experiment [6] (at 10 µM) and 0.4% in experiment [6] (stimulation, at 2 µM).
Turning to `C[C@@H]1C[C@H]2[C@@H]3CCC4=CC(=O)C=C[C@]4(C)[C@@]3(F)[C@@H](O)C[C@]2(C)[C@H]1C(=O)CO`, the parasite load remaining in experiment [1] is 74.3% (inactive). In experiment [1], the viability turned out to be 70.8%. The values for the fluorescence ratio in [2] and in [5] were 0.96 (inactive) and 0.92 (inactive), respectively. Moreover, the inhibition in [3] and in experiment [4] was -1.97% (inactive) throughout. The nuclear beta-catenin stimulation in experiment [6] (at 10 µM) is -1.6% (inactive); in [6] (stimulation, at 2 µM), 0.6%.
Turning to `O=C1N(c2ccccc2)c2ccccc2C1(Cc1ccncc1)Cc1ccncc1`, in experiment [1], the parasite load remaining is 77.9% (inactive). Also, the viability in experiment [1] was determined as 65.3%. Also, the inhibition is -7% (inactive) in [8], -11.6% (inactive) in experiment [3] and -1.18% (inactive) in [4]. Besides, in experiment [9], the fluorescence ratio (interference) was 0.9 (inactive). Besides, the fluorescence ratio is 0.98 (inactive) in experiment [2] and 0.93 (inactive) in experiment [5]. The z-score in experiment [7] was -0.0491 (inactive). Moreover, the nuclear beta-catenin stimulation was 0.2% (inactive) in [6] (at 10 µM) and 3.8% in experiment [6] (stimulation, at 2 µM).
`CCCc1c(OCCCCc2nn[nH]n2)ccc(C(C)=O)c1O`: the parasite load remaining in experiment [1] is 103% (inactive). In addition, the viability in experiment [1] is 65.9%. Besides, the fluorescence ratio in experiment [2] was 1.03 (inactive); in experiment [5] it was 0.98 (inactive). The inhibition in [3] is 5.15% (inactive); in experiment [4], -3.18% (inactive). For the same molecule, the z-score in [7] was 0.174 (inactive). Further, the nuclear beta-catenin stimulation in experiment [6] (at 10 µM) was 0.3% (inactive); in experiment [6] (stimulation, at 2 µM), 1.2%.
With `CC(=O)OCC(=O)NCCCOc1cccc(CN2CCCCC2)c1`, in experiment [1], the parasite load remaining is 165% (inactive) and 103% (inactive) and 34.4% (inactive). In addition, the viability in [1] is 104% and 78.4% and 85%. The values for the fluorescence ratio in experiment [2] and in [5] were 1.04 (inactive) and 1.02 (inactive), respectively. For the same molecule, the inhibition in experiment [3] is -0.4% (inactive); in experiment [4] it was -0.1% (inactive). In [7], the z-score was -0.306 (inactive). Further, the nuclear beta-catenin stimulation is 1.8% (inactive) in experiment [6] (at 10 µM) and 0.4% in experiment [6] (stimulation, at 2 µM).
